# Data from PubChem BioAssay (Tox21).
# Values joined by “and” are separate entries in the source; they are usually repeats but may differ in a detail not shown here. Identical values can stand only once. Inconclusive results are not listed. Entries that show only a call come without a potency. Where a structure was tested more than once in an assay, its records may differ in their call. Active and inactive are the calls of the source. Unless noted, calls come from the whole dose curve; as a rule, active = well fitted curve in the direction sought with a large enough effect in the repeat runs; inconclusive = weak or mixed curves; inactive = no such curve, though single readings can be large; an effect the other way counts as inactive or inconclusive.
# Tests used:
# [1] = qHTS assay to identify small molecule agonists of H2AX (AID 1224845; active = well fitted activation curve with a large enough effect in the signal ratio in the repeat runs, not every such curve was filed as active; the % refers to the signal ratio; note: potency is the fitted concentration of half-maximal effect)
# In short: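 Wild-type CHO-K1 cells plated overnight, then exposed 3 hr at 37C to compounds at 15 concentrations (0.76% DMSO). Lysed, then HTRF anti-pH2AX(S139)-cryptate/anti-H2AX-d2 detection after 24 hr at room temperature; emissions 665 and 620 nm.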
# [2] = qHTS assay to identify small molecule agonists of the hypoxia (HIF-1) signaling pathway (AID 1224846; active = well fitted activation curve with a large enough effect in the signal ratio in the repeat runs, not every such curve was filed as active; the % refers to the signal ratio)
# In short: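 Measured by blue/green FRET after loading CCF4-AM: beta-lactamase expressed from a hypoxia response element in ME-180 cells. Test agents were delivered in DMSO and left 17 hrs; cells had been plated 5 hrs earlier in low-serum (0.5% dialyzed FBS) medium.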
# [3] = qHTS assay to identify small molecule agonists of H2AX - cell viability counter screen (AID 1224847; calls by dose curve; note: nearly all actives have a fitted effect of over 30% in size; note: potency is the fitted concentration of half-maximal effect)
# In short: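 Viability of CHO-K1 (wild type) cells after 3 hr compound exposure was measured by CellTiter-Glo luminescence.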
# [4] = qHTS assay to identify small molecule antagonists of the estrogen related receptor (ERR) signaling pathway from Tox21 library (AID 1224848); note: nearly all actives have a fitted effect of over 50% in size; note: potency is the fitted concentration of half-maximal effect
# In short: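 Screening used an ERR reporter line supplied by NTP, exposed for 18 h at 37 C to library compounds delivered in DMSO. Signal was luciferase luminescence developed with ONE-Glo at room temperature for 30 min.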
# [5] = qHTS assay to identify small molecule agonists of the estrogen related receptor (ERR) signaling pathway from Tox21 library (AID 1224849; calls by dose curve; note: nearly all actives have a fitted effect of over 15% in size); details: ERR reporter cell line, ONE-Glo luciferase, 18 h; at 92.4 µM (top of the series) unless noted
# In short: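 We plated ERR reporter cells, waited 6 h, added compounds in DMSO by pin tool and incubated them 18 h at 37 C. ONE-Glo was then added and luminescence read after 30 min.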
# [6] = qHTS RealTime-Glo MT Cell Viability Assay in HepG2 cells - 24 hour (AID 1224867); note: nearly all actives have a fitted effect of over 50% in size
# In short: (§1)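 Cells + NanoLuc/prosubstrate dispensed (600 cells/well) → 5 h at 37 C/5% CO2 → compounds in DMSO transferred → 40 h incubation at 37 C, luminescence read at 0, 8, 16, 24, 32, 40 h.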
# [7] = qHTS RealTime-Glo MT Cell Viability Assay in HEK293 cells - 32 hour (AID 1224868); note: nearly all actives have a fitted effect of over 50% in size; note: potency is the fitted concentration of half-maximal effect
# In short: (§2)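 Tox21 10K qHTS, HEK293, 600 cells/well, RealTime-Glo reagent co-dispensed with cells; 5 h preincubation, compound by pintool, 37 C, luminescence at 0–40 h.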
# [8] = A CellTox Green Cytotoxicity Assay to monitor cytotoxicity in HEK293 cells - 0 hour (AID 1224869); note: nearly all actives have a fitted effect of over 50% in size
# In short: (§3)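 Each value comes from one timepoint of a single continuous run in which HEK293 cells with CellTox Green were exposed to compound for up to 40 h at 37 C, dye fluorescence rising with cell death.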
# [9] = A CellTox Green Cytotoxicity Assay to monitor cytotoxicity in HEK293 cells - 40 hour (AID 1224871); note: nearly all actives have a fitted effect of over 45% in size
# In short: as §3
# [10] = qHTS RealTime-Glo MT Cell Viability Assay in HEK293 cells - 16 hour (AID 1224872); note: nearly all actives have a fitted effect of over 50% in size; note: potency is the fitted concentration of half-maximal effect
# In short: as §2
# [11] = qHTS RealTime-Glo MT Cell Viability Assay in HepG2 cells - 8 hour (AID 1224873); note: nearly all actives have a fitted effect of over 55% in size
# In short: (§4)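 HepG2 cells mixed with RealTime-Glo MT reagents (NanoLuc plus cell-permeant prosubstrate) were seeded at 600 cells/well, incubated 5 h at 37 C/5% CO2, then pinned with compounds in DMSO; nonlytic luminescence tracked viability during 40 h treatment.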
# [12] = qHTS RealTime-Glo MT Cell Viability Assay in HEK293 cells - 40 hour (AID 1224874); details: RealTime-Glo luminescence; max response: stronger effect = lower value; note: nearly all actives have a fitted effect of over 50% in size; note: potency is the fitted concentration of half-maximal effect
# In short: (§5)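 qHTS format; HEK293 cells with NanoLuc/prosubstrate reagent, 37 C/5% CO2 for 5 h pre-dosing; compounds 23 nL in DMSO; luminescence at each time point reflects viable cells.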
# [13] = A CellTox Green Cytotoxicity Assay to monitor cytotoxicity in HEK293 cells - 24 hour (AID 1224875); note: nearly all actives have a fitted effect of over 45% in size
# In short: as §3
# [14] = A CellTox Green Cytotoxicity Assay to monitor cytotoxicity in HepG2 cells - 16 hour (AID 1224876); note: nearly all actives have a fitted effect of over 45% in size
# In short: (§6)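 Continuous culture of HepG2 cells with a membrane-impermeant DNA dye; rising fluorescence marks dead cells. Compound exposure lasted up to 40 h at 37 C, with reads every 8 h from 0 h.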
# [15] = qHTS RealTime-Glo MT Cell Viability Assay in HepG2 cells - 32 hour (AID 1224877); note: nearly all actives have a fitted effect of over 55% in size
# In short: as §1
# [16] = A CellTox Green Cytotoxicity Assay to monitor cytotoxicity in HepG2 cells - 24 hour (AID 1224878); note: nearly all actives have a fitted effect of over 45% in size
# In short: as §6
# [17] = A CellTox Green Cytotoxicity Assay to monitor cytotoxicity in HepG2 cells - 40 hour (AID 1224879); note: nearly all actives have a fitted effect of over 40% in size
# In short: as §6
# [18] = qHTS RealTime-Glo MT Cell Viability Assay in HEK293 cells - 0 hour (AID 1224880)
# In short: as §5
# [19] = A CellTox Green Cytotoxicity Assay to monitor cytotoxicity in HEK293 cells - 32 hour (AID 1224881); note: nearly all actives have a fitted effect of over 40% in size
# In short: as §3
# [20] = qHTS RealTime-Glo MT Cell Viability Assay in HepG2 cells - 40 hour (AID 1224870); note: nearly all actives have a fitted effect of over 50% in size
# In short: as §4
smiles,measurement,setting,value
CCC(C)c1cc(C(C)(C)C)cc(-n2nc3ccccc3n2)c1O (stereo not drawn),Potency,[1],inactive
same,outcome,[2],inactive
same,Potency,[3],inactive
same,Potency,[4],inactive
same,"activity change, positive = activation",[5],-0.703% [at 42.5 µM] (inactive)
same,Potency,[6],inactive
same,Potency,[7],inactive
same,Potency,[8],inactive
same,Potency,[9],inactive
same,Potency,[10],inactive
same,Potency,[11],inactive
same,max response,[12],9.2% (inactive)
same,Potency,[13],inactive
same,Potency,[14],inactive
same,Potency,[15],inactive
same,Potency,[16],inactive
same,Potency,[17],inactive
same,Potency,[18],inactive
same,Potency,[19],inactive
COC(=O)N(C(=O)N1CO[C@@]2(C(=O)OC)Cc3cc(Cl)ccc3C2=N1)c1ccc(OC(F)(F)F)cc1,Potency,[1],inactive
same,outcome,[2],inactive
same,Potency,[3],inactive
same,Potency,[4],8.35 µM (active)
same,"activity change, positive = activation",[5],-47.5% (inactive)
same,Potency,[6],inactive
same,Potency,[20],inactive
same,Potency,[9],inactive
same,Potency,[13],inactive
same,Potency,[14],inactive
same,Potency,[15],inactive
same,Potency,[16],inactive
same,Potency,[17],inactive
same,Potency,[18],inactive
same,Potency,[19],inactive
COP(N)(=S)OC,Potency,[1],inactive
same,outcome,[2],inactive
same,Potency,[3],inactive
same,Potency,[4],inactive
same,"activity change, positive = activation",[5],3.3% (inactive)
same,Potency,[6],inactive
same,Potency,[7],inactive
same,Potency,[20],inactive
same,Potency,[9],inactive
same,Potency,[10],inactive
same,Potency,[11],inactive
same,max response,[12],0.707% (inactive)
same,Potency,[13],inactive
same,Potency,[14],inactive
same,Potency,[15],inactive
same,Potency,[16],inactive
same,Potency,[17],inactive
same,Potency,[18],inactive
same,Potency,[19],inactive
ClCCN1CCOCC1,Potency,[1],inactive
same,outcome,[2],inactive
same,Potency,[3],inactive
same,Potency,[4],inactive
same,"activity change, positive = activation",[5],-2.74% (inactive)
same,Potency,[6],inactive
same,Potency,[7],inactive
same,Potency,[8],inactive
same,Potency,[20],inactive
same,Potency,[10],inactive
same,Potency,[11],inactive
same,max response,[12],-16.3% (inactive)
same,Potency,[14],inactive
same,Potency,[15],inactive
same,Potency,[17],inactive
same,Potency,[18],inactive
same,Potency,[19],inactive
CC(c1ccc(O)cc1)c1ccc(O)cc1,Potency,[1],inactive and 56.6 µM (active)
same,outcome,[2],inactive
same,Potency,[3],inactive
same,Potency,[4],inactive
same,"activity change, positive = activation",[5],-56.9% (inactive) and -6.34% (inactive)
same,Potency,[6],inactive
same,Potency,[7],45.9 µM (active)
same,Potency,[8],inactive
same,Potency,[20],inactive
same,Potency,[9],inactive
same,Potency,[10],45.9 µM (active) and inactive
same,Potency,[11],inactive
same,Potency,[13],inactive
same,Potency,[14],inactive
same,Potency,[15],inactive
same,Potency,[16],inactive
same,Potency,[17],inactive
same,Potency,[18],inactive
same,Potency,[19],inactive
C[C@]12Cc3nonc3C[C@@H]1CC[C@@H]1[C@@H]2CC[C@@]2(C)[C@H]1CC[C@]2(C)O,Potency,[1],inactive
same,outcome,[2],inactive
same,Potency,[3],49.2 µM (active)
same,Potency,[4],13.3 µM (active)
same,"activity change, positive = activation",[5],-58.3% [at 42.5 µM] (inactive)
same,Potency,[6],inactive
same,Potency,[7],21.3 µM (active)
same,Potency,[8],inactive
same,Potency,[20],inactive
same,Potency,[10],19 µM (active)
same,Potency,[11],inactive
same,Potency,[12],19 µM (active)
same,Potency,[13],inactive
same,Potency,[14],inactive
same,Potency,[15],inactive
same,Potency,[16],inactive
same,Potency,[17],inactive
same,Potency,[18],inactive
same,Potency,[19],inactive
C[C@H]1O[C@@H](O[C@H]2[C@@H](O)C[C@H](O[C@H]3[C@@H](O)C[C@H](O[C@H]4CC[C@@]5(C)[C@H](CC[C@@H]6[C@@H]5CC[C@]5(C)[C@@H](C7=CC(=O)OC7)CC[C@]65O)C4)O[C@@H]3C)O[C@@H]2C)C[C@H](O)[C@@H]1O,Potency,[1],inactive
same,outcome,[2],inactive
same,Potency,[3],inactive
same,Potency,[4],inactive
same,"activity change, positive = activation",[5],-72.7% [at 42.5 µM] (inactive) and -65% [at 42.5 µM] (active)
same,Potency,[6],inactive
same,Potency,[7],31.1 nM (active) and 95.2 nM (active)
same,Potency,[8],inactive
same,Potency,[20],inactive
same,Potency,[9],inactive
same,Potency,[10],0.0952 µM (active)
same,Potency,[11],inactive
same,Potency,[12],31.1 nM (active) and 95.2 nM (active)
same,Potency,[13],inactive
same,Potency,[14],inactive
same,Potency,[15],inactive
same,Potency,[16],inactive
same,Potency,[17],inactive
same,Potency,[18],inactive
same,Potency,[19],inactive
